# Data from PubChem BioAssay (NCATS).
# “And” between values parts separate entries of the source, which are not always exact repeats. Equal entries are not always repeated. Results filed as inconclusive are left out. A call without a number means that no potency is given here. The source made the active and inactive calls. Calls follow the shape of the dose curve; as a rule, active = well fitted cell-killing curve with a large enough effect; inconclusive = small, poorly fitted or top-dose-only effect; inactive = flat fitted curve, though single readings scatter.
# Experiment: qHTS of pediatric cancer cell lines to identify multiple opportunities for drug repurposing: Primary screen for DAOY cells (AID 1347090); also: nearly all actives have a fitted effect of over 55% in size
# Conditions: DAOY medulloblastoma viability, CellTiter-Glo luminescence, 48 h; series mostly up to 46 µM; activity change, negative = cytotoxic: at the top concentration
# Source text: Drug repurposing or repositioning has been offered as a strategy for drug development in oncology programs. This approach has special potential for childhood cancers and other rare or orphan diseases, where the expected return on new drug development has been a disincentive to pharmaceuticals.
# In this project we exploit the poly-pharmacology of drugs to discover new indications via phenotypic screening of a panel of 19 well-characterized cell lines derived from solid tumors seen in children and adolescents. The goal is to identify approved drugs with previously unrecognized anticancer properties that has the potential to reveal new mechanisms and biological processes involved in carcinogenesis or drug resistance. We employed a titration-based paradigm (quantitative high-throughput screening or qHTS), where all compounds were tested at multiple concentrations for their effect on cell viability. Concentration-response curves (CRCs) were derived directly from the primary screen, and both potency and efficacy values were used to identify compounds with robust bioactivity profiles. We screened the NIH Chemical Genomics Center (NCGC) Pharmaceutical Collection (NPC) and Mechanism Interrogation Plate (MIPE) small molecule collections of approved and investigational compounds against these cell lines; and measured metabolically active cells after 48 hours of compound treatment as a proxy for cell viability.
# Assay Submitter: Nathalia J. Martinez, National Center for Advancing Translational Sciences, National Institutes of Health, Rockville, MD, USA; email: natalia.martinez@nih.gov
# [1] Shen, M et al. Quantitative high-throughput phenotypic screening of pediatric cancer cell lines identifies multiple opportunities for drug repurposing. Oncotarget 2017 Dec 19;9(4):4758-4772. PMID 29435139.
# The cells were obtained from University of North Carolina (UNC), Pediatric Preclinical Testing Program (PPT), and Coriell Institute (CI).
# qHTS cell viability assay:
# Cells were assayed in growth media at a density of 500-1,000 cells/well. Five microliters of cells were dispensed into 1,536-well, white, solid-bottom, TC-treated plates (Greiner Bio One) using a multidrop dispenser and incubated at 37 degrees C, 5% CO2, under a humidified atmosphere for 5 hours. Twenty-three nanoliters of compounds and controls (neutral control DMSO or positive control bortezomib at final concentration of 2.3 µM) were subsequently transferred by Kalypsys pintool. For primary screens, the MIPE collection was tested at 11-point dilutions (final concentrations range from 0.78 nM to 46 µM) and the NPC collection at 8-point dilutions (final concentrations range from 0.59 nM to 46 µM). Compounds tested in follow-up screens were assayed at 11-point dilutions. Cells were incubated for 48 hours, followed by addition of 3 uL of CellTiter-Glo (Promega). After a 15 min incubation at room temperature, samples were analyzed for luminescence intensity using a ViewLux High-throughput CCD imager equipped with clear filters.
# Potency is read from the fitted curve at half-maximal effect.
Structure (SMILES),Potency,"activity change, negative = cytotoxic"
O=P(O)(O)C(O)(Cc1cccnc1)P(=O)(O)O,inactive,–
O=C(O)c1cn(C2CC2)c2cc(N3CCNCC3)c(F)cc2c1=O,inactive,–
CCCc1cc(C(N)=S)ccn1,inactive,–
NC(=O)c1cccc(N)c1,–,-1.82% (inactive)
O=C(O)c1cc(=O)[nH]c(=O)[nH]1,inactive,–
NCCCC(O)(P(=O)(O)O)P(=O)(O)O,inactive,–
CC(C)OC(=O)C(C(=O)OC(C)C)=C1SC=CS1,–,1.7% (inactive)
CCN1CCCC1CNC(=O)c1cc(S(N)(=O)=O)ccc1OC (stereo not given),–,-1.37% (inactive)
COC(=O)Nc1nc2ccc(S(=O)c3ccccc3)cc2[nH]1 (stereo not given),841 nM (active) and 14.8 µM (active),–
CO[C@@H]1[C@@H](OC(N)=O)[C@@H](O)[C@H](Oc2ccc3c(O)c(NC(=O)c4ccc(O)c(CC=C(C)C)c4)c(=O)oc3c2C)OC1(C)C,inactive,–
CCC(C)(C)c1ccc(CC(C)CN2C[C@@H](C)O[C@@H](C)C2)cc1 (stereo not given in full),–,-19.9% (inactive)
CC(=O)CC(c1ccccc1)c1c(O)c2ccccc2oc1=O (stereo not given),inactive,–
COC(c1ccccc1)(c1ccccc1)[C@H](Oc1nc(C)cc(C)n1)C(=O)O,inactive,–
CC(=O)[C@H]1CC[C@H]2[C@@H]3CC=C4C[C@@H](O)CC[C@]4(C)[C@H]3CC[C@]12C,inactive,–
CS(=O)(=O)c1ccc([C@@H](O)[C@@H](CO)NC(=O)C(Cl)Cl)cc1,inactive,–
O=NN(CCCl)C(=O)NC1CCCCC1,inactive,–
Nc1nc(F)nc2c1ncn2[C@@H]1O[C@H](CO)[C@@H](O)[C@@H]1O,1.48 µM (active),–
NC(N)=NC(N)=NCCc1ccccc1,18.7 µM (active),–
CNS(=O)(=O)CCc1ccc2[nH]cc(C3CCN(C)CC3)c2c1,–,-17.7% (inactive)
CCOCC(O)COc1ccc(NC(=O)CC[S+](C)C)cc1 (stereo not given),inactive,–

Structure (SMILES),Potency,"activity change, negative = cytotoxic"
CCOC(=O)c1ccc(C#Cc2ccc3c(c2)C(C)(C)CCS3)nc1,inactive,–
CCCCCCNC(=O)n1cc(F)c(=O)[nH]c1=O,inactive,–
CC[C@H](C)C(=O)O[C@H]1C[C@@H](C)C=C2C=C[C@H](C)[C@H](CC[C@@H]3C[C@@H](O)CC(=O)O3)[C@H]21,8.41 µM (active) and 9.35 µM (active),–
OC(Cn1cncn1)(Cn1cncn1)c1ccc(F)cc1F,inactive,–
S=P(N1CC1)(N1CC1)N1CC1,inactive,–
CCN(CC)CC#CCOC(=O)C(O)(c1ccccc1)C1CCCCC1 (stereo not given),–,6.85% (inactive)
CC1=CC(=O)c2ccccc2C1=O,–,-25% (inactive)
Nc1nc(=S)c2[nH]cnc2[nH]1,2.11 µM (active) and 1.87 µM (active),–
Cc1nnc(C(=O)NC(C)(C)c2nc(C(=O)NCc3ccc(F)cc3)c(O)c(=O)n2C)o1,inactive,–
CC(N)C12CC3CC(CC(C3)C1)C2 (stereo not given),inactive,–
COc1cnc(NS(=O)(=O)c2ccc(N)cc2)nc1,–,7.11% (inactive)
COc1ccc2cc3[n+](cc2c1OC)CCc1cc2c(cc1-3)OCO2,6.68 µM (active) and 18.7 µM (active),–
CNS(=O)(=O)Cc1ccc2[nH]cc(CCN(C)C)c2c1,inactive,–
O=C(O)CCn1c2c(c3ccccc31)C[C@H](NS(=O)(=O)c1ccc(F)cc1)CC2,inactive,–
COc1c(N2CCNC(C)C2)c(F)cc2c(=O)c(C(=O)O)cn(C3CC3)c12 (stereo not given),inactive,–
COc1nc(N)nc2c1ncn2[C@@H]1O[C@H](CO)[C@@H](O)[C@@H]1O,inactive,–
COc1ccccc1OCC(O)COC(N)=O (stereo not given),inactive,–
Clc1ccccc1CN1CCc2sccc2C1,inactive,–
CC1=NN(c2ccccc2)C(=O)C1,inactive,–
CC(C)(Sc1cc(C(C)(C)C)c(O)c(C(C)(C)C)c1)Sc1cc(C(C)(C)C)c(O)c(C(C)(C)C)c1,inactive,–
